Experimental data published in PubChem BioAssay (EPA / NIEHS).
Several values for one entry are separate records, joined by “and”; a condition that tells them apart may be missing. Equal entries are not always repeated. Some compounds were tested as several samples or in several runs, with calls that do not always agree. Activity calls are given as the source filed them. How the source made its calls: active means hit-call score of the fitted dose curve at least 0.9, where 1 is the maximum; inactive means score below 0.9.

Key:
[1] = ATG_GLI_CIS: Attagene CIS-FACTORIAL HepG2 Assay for human Zinc Finger Protein GLI1 (AID 2282945); conditions: HepG2, Attagene cis-factorial reporter mRNA, GLI element; actives raise or lower the signal
Method in brief: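 Bidirectional curve fits relative to DMSO, using reporter mRNA levels from RT-PCR plus capillary electrophoresis. Cells were HepG2 transiently carrying cis-regulated reporter constructs, harvested 24 h after dosing.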

[2] = target: Bile acid receptor (Homo sapiens) (UniProt Q96RI1); assay: ATG_IR1_CIS: Attagene CIS-FACTORIAL HepG2 Assay for human Nuclear Receptor Subfamily 1 Group H Member 4 (NR1H4), IR1 submotif (AID 2282946); conditions: IR1 reporter transcription, actives raise or lower the signal
Chain of Bile acid receptor (Homo sapiens) (Q96RI1 whole entry, looked up): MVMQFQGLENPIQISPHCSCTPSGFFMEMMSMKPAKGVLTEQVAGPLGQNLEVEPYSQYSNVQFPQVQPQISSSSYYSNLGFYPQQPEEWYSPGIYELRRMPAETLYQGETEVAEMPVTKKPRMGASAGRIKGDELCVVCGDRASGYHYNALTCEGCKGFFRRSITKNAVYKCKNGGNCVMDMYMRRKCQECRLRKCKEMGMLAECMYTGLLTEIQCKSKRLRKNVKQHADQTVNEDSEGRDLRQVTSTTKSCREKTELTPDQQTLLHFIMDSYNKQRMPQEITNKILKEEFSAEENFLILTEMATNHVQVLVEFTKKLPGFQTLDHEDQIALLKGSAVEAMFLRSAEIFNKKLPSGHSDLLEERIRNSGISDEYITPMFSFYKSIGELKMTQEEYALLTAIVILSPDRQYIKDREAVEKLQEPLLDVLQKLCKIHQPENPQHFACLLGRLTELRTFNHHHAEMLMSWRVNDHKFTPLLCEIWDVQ
Method in brief: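 HepG2 cells transiently transfected with multiplexed cis-element reporter units read endogenous transcription factor activity. After 24 h compound exposure, reporter mRNA was quantified by RT-PCR, fluorescent labelling, HpaI digestion and capillary electrophoresis; bidirectional fitting versus DMSO baseline.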

[3] = ATG_ISRE_CIS: Attagene CIS-FACTORIAL HepG2 Assay for human Interferon Regulatory Factor 1 (IRF1) binding to an Interferon-Stimulated Response Element (ISRE) (AID 2282948); conditions: HepG2 ISRE cis-reporter (Attagene), mRNA transcription readout; actives raise or lower the signal
Method in brief: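 Multiplexed mRNA reporter readout in human liver HepG2 cells: cis-element-driven reporters transfected, compound added for 24 h, transcripts amplified, fluorescently labelled and sized by capillary electrophoresis; curve fitting bidirectional against DMSO.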

[4] = ATG_M_32_CIS: Attagene CIS-FACTORIAL HepG2 Assay for M32 Transcription Factor (Internal Marker) (AID 2282949); conditions: HepG2 Attagene cis-factorial M32 reporter, mRNA; actives raise or lower the signal;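 further: background control marker of the multiplexed CIS panel rather than a real target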
Method in brief: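 Transient MRTU transfection of HepG2; 24 h compound treatment; TriZol RNA, oligo(dT) RT, reporter PCR, 6-FAM primer extension, HpaI cut, CE. Gain/loss of signal vs DMSO.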

[5] = ATG_M_06_CIS: Attagene CIS-FACTORIAL HepG2 Assay for M06 Transcription Factor (Internal Marker) (AID 2282950); conditions: HepG2 Attagene CIS-FACTORIAL M06 internal marker reporter; actives raise or lower the signal
Method in brief: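 Measured 24 h post-dosing in transiently transfected HepG2 cells, this internal-marker endpoint reports reporter mRNA via RT-PCR with fluorescent primer extension and capillary electrophoresis. DMSO served as negative control and baseline for bidirectional fitting.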

[6] = target: Hypoxia-inducible factor 1-alpha (Homo sapiens) (UniProt Q16665); assay: ATG_HIF1a_CIS: Attagene CIS-FACTORIAL HepG2 Assay for human Hypoxia Inducible Factor 1 (HIF1A) (AID 2282951); conditions: HepG2 Attagene cis-factorial HIF1a reporter transcription; actives raise or lower the signal
Chain of Hypoxia-inducible factor 1-alpha (Homo sapiens) (Q16665 whole entry, looked up): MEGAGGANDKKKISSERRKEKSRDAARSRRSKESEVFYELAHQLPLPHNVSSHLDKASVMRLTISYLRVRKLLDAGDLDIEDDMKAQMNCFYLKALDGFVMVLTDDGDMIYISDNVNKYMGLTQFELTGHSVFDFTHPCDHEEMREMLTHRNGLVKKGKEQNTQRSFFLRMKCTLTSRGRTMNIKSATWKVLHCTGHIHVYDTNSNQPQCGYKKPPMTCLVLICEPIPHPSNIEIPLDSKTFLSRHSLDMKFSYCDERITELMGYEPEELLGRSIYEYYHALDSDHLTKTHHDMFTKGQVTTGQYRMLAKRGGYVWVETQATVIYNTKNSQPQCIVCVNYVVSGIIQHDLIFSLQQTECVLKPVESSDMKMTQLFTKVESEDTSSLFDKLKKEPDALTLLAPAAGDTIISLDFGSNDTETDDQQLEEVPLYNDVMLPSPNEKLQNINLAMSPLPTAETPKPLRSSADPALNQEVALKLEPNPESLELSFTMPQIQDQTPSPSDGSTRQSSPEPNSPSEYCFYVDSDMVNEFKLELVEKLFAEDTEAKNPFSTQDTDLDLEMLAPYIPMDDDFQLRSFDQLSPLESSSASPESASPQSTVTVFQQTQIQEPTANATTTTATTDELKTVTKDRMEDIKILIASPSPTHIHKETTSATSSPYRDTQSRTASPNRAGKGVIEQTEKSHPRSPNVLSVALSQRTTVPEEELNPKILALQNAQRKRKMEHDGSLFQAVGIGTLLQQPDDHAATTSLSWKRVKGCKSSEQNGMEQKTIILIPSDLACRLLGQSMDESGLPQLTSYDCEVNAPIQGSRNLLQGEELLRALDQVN
Method in brief: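 HepG2 cells transiently transfected with multiple cis-regulated reporter transcription units measure endogenous transcription factor activity. After 24 h exposure, reporter mRNA is quantified by RT-PCR with 6-FAM labelling, HpaI digestion and capillary electrophoresis. Bidirectional fitting against DMSO.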

[7] = target: Hepatocyte nuclear factor 6 (Homo sapiens) (UniProt Q9UBC0); assay: ATG_HNF6_CIS: Attagene CIS-FACTORIAL HepG2 Assay for human Hepatocyte Nuclear Factor 6 (HNF6) (AID 2282952); conditions: HepG2 Attagene cis-factorial HNF6 reporter transcription; actives raise or lower the signal
Chain of Hepatocyte nuclear factor 6 (Homo sapiens) (Q9UBC0 whole entry, looked up, the tested form may be a part): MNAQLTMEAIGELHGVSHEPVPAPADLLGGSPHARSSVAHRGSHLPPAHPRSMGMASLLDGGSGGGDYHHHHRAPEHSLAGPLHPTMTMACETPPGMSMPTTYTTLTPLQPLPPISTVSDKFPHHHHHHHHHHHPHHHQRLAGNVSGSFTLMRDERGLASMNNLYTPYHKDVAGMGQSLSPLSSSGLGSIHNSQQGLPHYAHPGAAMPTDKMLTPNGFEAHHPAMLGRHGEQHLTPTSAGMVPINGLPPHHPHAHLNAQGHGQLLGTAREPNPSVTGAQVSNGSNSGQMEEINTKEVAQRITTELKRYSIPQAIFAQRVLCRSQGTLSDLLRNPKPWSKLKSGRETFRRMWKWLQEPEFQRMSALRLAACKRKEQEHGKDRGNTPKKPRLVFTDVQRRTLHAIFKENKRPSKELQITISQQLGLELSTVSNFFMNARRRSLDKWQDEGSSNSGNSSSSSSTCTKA
Method in brief: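 Readout: fluorescent reporter-transcript fragments resolved by capillary electrophoresis after RT-PCR, reflecting endogenous factor activity in transfected HepG2. Exposure 24 h. Gain or loss of signal fitted bidirectionally against DMSO.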

[8] = target: Heat shock factor protein 1 (Homo sapiens) (UniProt Q00613); assay: ATG_HSE_CIS: Attagene CIS-FACTORIAL HepG2 Assay for human Heat Shock Transcription Factor 1 (HSE) (AID 2282953); conditions: HepG2 HSE cis-reporter, Attagene RNA transcription; actives raise or lower the signal
Chain of Heat shock factor protein 1 (Homo sapiens) (Q00613 whole entry, looked up): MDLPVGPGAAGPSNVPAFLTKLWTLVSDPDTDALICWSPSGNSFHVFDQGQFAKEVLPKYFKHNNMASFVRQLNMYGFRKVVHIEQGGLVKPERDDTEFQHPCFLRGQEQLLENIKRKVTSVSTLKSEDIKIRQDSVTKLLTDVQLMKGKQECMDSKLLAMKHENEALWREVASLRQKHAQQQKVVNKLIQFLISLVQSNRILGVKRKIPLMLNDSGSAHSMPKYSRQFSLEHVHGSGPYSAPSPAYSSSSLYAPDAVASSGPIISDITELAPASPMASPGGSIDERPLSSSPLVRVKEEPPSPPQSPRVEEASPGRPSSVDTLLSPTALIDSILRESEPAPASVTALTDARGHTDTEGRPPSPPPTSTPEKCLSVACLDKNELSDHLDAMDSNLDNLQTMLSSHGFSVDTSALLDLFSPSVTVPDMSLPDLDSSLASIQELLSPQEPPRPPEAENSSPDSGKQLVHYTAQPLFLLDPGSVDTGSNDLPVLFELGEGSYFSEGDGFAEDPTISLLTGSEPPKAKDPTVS
Method in brief: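 Reporter mRNA induction in HepG2 is measured 24 h after dosing, using transiently transfected multiplexed cis-regulated reporter units. Signal comes from capillary electrophoresis of labelled RT-PCR products, with DMSO as negative control.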

[9] = ATG_MRE_CIS: Attagene CIS-FACTORIAL HepG2 Assay for human Metal Responsive Element (MRE) (AID 2282954); conditions: HepG2 MRE cis-reporter transcription, Attagene multiplex; actives raise or lower the signal
Method in brief: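 Multiplexed cis-reporter assay in human HepG2 liver cells, 24 h incubation with test chemical. Reporter transcripts measured by RT-PCR and capillary electrophoresis; values from bidirectional curve fitting versus DMSO.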

[10] = ATG_PBREM_CIS: Attagene CIS-FACTORIAL HepG2 Assay for human Phenobarbital-responsive Enhancer Module (PBREM) (AID 2282955); conditions: HepG2 PBREM cis-reporter, Attagene multiplexed transcription; actives raise or lower the signal
Method in brief: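 HepG2 cells transiently transfected with multiple cis-regulated reporter units measure endogenous transcription factor activity; 24 h compound exposure. Reporter mRNA quantified by RT-PCR, fluorescent labelling, HpaI digestion and capillary electrophoresis; bidirectional fit versus DMSO.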

[11] = target: Paired box protein Pax-6 (Homo sapiens) (UniProt P26367); assay: ATG_Pax6_CIS: Attagene CIS-FACTORIAL HepG2 Assay for human Paired Box 6 (PAX6) (AID 2282956); conditions: HepG2 CIS-FACTORIAL PAX6 reporter transcription, RNA readout; actives raise or lower the signal
Chain of Paired box protein Pax-6 (Homo sapiens) (P26367 whole entry, looked up): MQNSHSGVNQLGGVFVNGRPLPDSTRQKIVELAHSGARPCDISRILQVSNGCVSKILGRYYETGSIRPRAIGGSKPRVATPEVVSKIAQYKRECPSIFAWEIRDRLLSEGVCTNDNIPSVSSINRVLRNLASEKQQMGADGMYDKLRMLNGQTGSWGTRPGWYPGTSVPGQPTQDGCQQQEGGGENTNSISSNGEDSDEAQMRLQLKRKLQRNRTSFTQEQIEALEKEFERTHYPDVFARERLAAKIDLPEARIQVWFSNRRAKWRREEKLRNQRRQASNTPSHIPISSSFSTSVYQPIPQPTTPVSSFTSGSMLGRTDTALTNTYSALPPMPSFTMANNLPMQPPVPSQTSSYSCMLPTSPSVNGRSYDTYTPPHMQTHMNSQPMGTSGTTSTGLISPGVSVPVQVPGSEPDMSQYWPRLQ
Method in brief: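 Fluorescent RT-PCR products separated by capillary electrophoresis report PAX6-linked promoter mRNA in HepG2 cells 24 h post-dose. Curves fitted bidirectionally, DMSO as negative control.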

[12] = ATG_PXRE_CIS: Attagene CIS-FACTORIAL HepG2 Assay for human Pregnane X Receptor Element (PXRE) (AID 2282957); conditions: HepG2 Attagene CIS-FACTORIAL PXRE reporter, mRNA; actives raise or lower the signal
Method in brief: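 Read-out: fluorescence of reporter-specific RT-PCR products resolved by capillary electrophoresis, fitted bidirectionally relative to DMSO. Human HepG2 liver cells carried transfected cis-promoter reporter units and were exposed to chemicals for 24 h.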

[13] = ATG_PPRE_CIS: Attagene CIS-FACTORIAL HepG2 Assay for human Peroxisome Proliferator-activated Response Element (PPRE) (AID 2282958); conditions: HepG2 PPRE cis-element reporter, Attagene transcription factor profiling; actives raise or lower the signal
Method in brief: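 HepG2 cells are transiently transfected with multiplexed cis-promoter reporter units to report endogenous PPAR activity. After 24 h dosing, reporter mRNA is read by RT-PCR and capillary electrophoresis. Fitting is bidirectional against DMSO.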

[14] = ATG_RORE_CIS: Attagene CIS-FACTORIAL HepG2 Assay for human RAR-related Orphan Receptor Element (RORE) (AID 2282959); conditions: HepG2 Attagene cis-factorial RORE reporter, mRNA; actives raise or lower the signal
Method in brief: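 HepG2 cells carrying transiently transfected cis-regulated reporter units; RORE-driven reporter mRNA quantified 24 h post-dosing by RT-PCR, 6-FAM primer extension, HpaI digestion and capillary electrophoresis. Bidirectional fit versus DMSO.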

[15] = target: Transcription factor Sp1 (Homo sapiens) (UniProt P08047); assay: ATG_Sp1_CIS: Attagene CIS-FACTORIAL HepG2 Assay for human Specificity Protein 1 (Sp1) (AID 2282961); conditions: HepG2 Sp1 cis-reporter transcription, actives raise or lower the signal
Chain of Transcription factor Sp1 (Homo sapiens) (P08047 whole entry, looked up): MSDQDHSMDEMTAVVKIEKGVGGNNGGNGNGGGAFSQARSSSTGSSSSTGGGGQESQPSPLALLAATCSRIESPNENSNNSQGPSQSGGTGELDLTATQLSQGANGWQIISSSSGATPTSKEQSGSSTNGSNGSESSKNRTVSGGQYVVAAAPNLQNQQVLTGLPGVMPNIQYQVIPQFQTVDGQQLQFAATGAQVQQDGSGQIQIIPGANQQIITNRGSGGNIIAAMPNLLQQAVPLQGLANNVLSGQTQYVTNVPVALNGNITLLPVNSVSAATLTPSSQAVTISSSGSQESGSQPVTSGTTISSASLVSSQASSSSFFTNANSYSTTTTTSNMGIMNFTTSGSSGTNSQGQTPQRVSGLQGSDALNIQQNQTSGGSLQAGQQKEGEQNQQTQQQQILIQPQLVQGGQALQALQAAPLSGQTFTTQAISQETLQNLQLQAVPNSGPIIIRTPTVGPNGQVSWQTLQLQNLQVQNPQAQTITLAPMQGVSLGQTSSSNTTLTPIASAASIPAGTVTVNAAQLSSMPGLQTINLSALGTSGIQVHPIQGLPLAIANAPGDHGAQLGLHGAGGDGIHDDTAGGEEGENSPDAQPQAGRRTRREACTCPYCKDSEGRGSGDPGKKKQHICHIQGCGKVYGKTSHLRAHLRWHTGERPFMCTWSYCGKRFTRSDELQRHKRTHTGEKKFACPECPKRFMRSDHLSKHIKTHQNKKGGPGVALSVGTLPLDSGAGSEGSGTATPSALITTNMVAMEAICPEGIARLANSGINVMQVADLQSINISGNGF
Method in brief: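 HepG2 cells transiently transfected with multiplexed cis-regulated reporter constructs, chemical exposure 24 h. Reporter mRNA quantified by RT-PCR with capillary electrophoresis; bidirectional fit relative to DMSO.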

[16] = ATG_SREBP_CIS: Attagene CIS-FACTORIAL HepG2 Assay for human Sterol Regulatory Element Binding (SREBP) (AID 2282962); conditions: HepG2 Attagene cis-factorial SREBP reporter, mRNA; actives raise or lower the signal
Method in brief: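 Endogenous factor activity is measured in HepG2 through multiplexed reporter units under cis-element control. Following a 24 h incubation, reporter transcripts are reverse-transcribed, PCR-amplified and sized by capillary electrophoresis; activity is fitted in both directions relative to DMSO.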

[17] = target: Signal transducer and activator of transcription 3 (Homo sapiens) (UniProt P40763); assay: ATG_STAT3_CIS: Attagene CIS-FACTORIAL HepG2 Assay for human Signal Transducer and Activator of Transcription 3 (STAT3) (AID 2282963); conditions: HepG2, Attagene cis-factorial STAT3 reporter transcription; actives raise or lower the signal
Chain of Signal transducer and activator of transcription 3 (Homo sapiens) (P40763 whole entry, looked up): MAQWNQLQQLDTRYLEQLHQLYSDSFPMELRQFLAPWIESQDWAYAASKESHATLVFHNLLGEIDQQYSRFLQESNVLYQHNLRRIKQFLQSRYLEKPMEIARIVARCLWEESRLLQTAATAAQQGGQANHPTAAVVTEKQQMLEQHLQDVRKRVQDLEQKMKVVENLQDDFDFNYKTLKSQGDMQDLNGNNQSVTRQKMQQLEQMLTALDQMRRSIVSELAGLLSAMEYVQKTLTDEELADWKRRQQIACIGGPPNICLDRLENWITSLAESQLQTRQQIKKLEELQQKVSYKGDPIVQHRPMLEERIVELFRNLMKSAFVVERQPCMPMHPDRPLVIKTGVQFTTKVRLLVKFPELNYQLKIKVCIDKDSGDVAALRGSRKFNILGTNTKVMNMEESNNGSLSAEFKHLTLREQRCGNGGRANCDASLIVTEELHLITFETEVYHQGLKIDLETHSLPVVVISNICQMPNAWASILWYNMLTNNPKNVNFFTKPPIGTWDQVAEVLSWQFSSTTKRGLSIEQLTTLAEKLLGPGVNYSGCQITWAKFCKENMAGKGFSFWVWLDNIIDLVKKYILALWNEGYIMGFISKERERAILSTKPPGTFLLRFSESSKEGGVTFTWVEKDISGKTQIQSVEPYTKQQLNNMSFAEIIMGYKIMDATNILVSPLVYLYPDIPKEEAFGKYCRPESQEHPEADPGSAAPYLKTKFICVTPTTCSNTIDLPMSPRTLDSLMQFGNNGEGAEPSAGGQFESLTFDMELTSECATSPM
Method in brief: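 Cis-factorial format: endogenous transcription factors in HepG2 drive transfected reporter units. After 24 h treatment, reporter RNA was reverse-transcribed, amplified, FAM-labelled and HpaI-digested before CE analysis; activity scored in both directions against DMSO.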

[18] = ATG_TA_CIS: Attagene CIS-FACTORIAL HepG2 Assay for human TA Basal Promoter (AID 2282964); conditions: HepG2 Attagene CIS-factorial TA basal promoter reporter; actives raise or lower the signal
Method in brief: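 Cis-factorial format in HepG2: reporters report endogenous factors, not chimeric Gal4 fusions. After 24 h treatment, reporter transcripts were measured by RT-PCR-capillary electrophoresis fluorescence, analysed bidirectionally versus DMSO.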

[19] = ATG_GRE_CIS: Attagene CIS-FACTORIAL HepG2 Assay for human Glucocorticoid Response Elements (GRE) (AID 2282947); conditions: HepG2 GRE cis-reporter, Attagene multiplex mRNA; actives raise or lower the signal
Method in brief: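 Multiplexed cis-reporter mRNA induction, HepG2, 24 h post-dose. RT-PCR, FAM-labelled, HpaI-digested amplicons by CE. Bidirectional fit vs DMSO.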

[20] = ATG_Sox_CIS: Attagene CIS-FACTORIAL HepG2 Assay for human SRY-box transcription factor (SOX) (AID 2282960); conditions: HepG2 Attagene cis-factorial SOX reporter, mRNA; actives raise or lower the signal
Method in brief: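 HepG2 cells transiently transfected with multiple cis-regulated reporter units, then dosed for 24 h. Reporter mRNA quantified by RT-PCR, fluorescent labelling, HpaI digestion and capillary electrophoresis; bidirectional fit versus DMSO.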

Measured: AC50

NC(=O)c1c(Cl)cccc1Cl
active: [12] 104 nM
inactive: [1] | [2] | [3] | [4] | [5] | [6] | [7] | [8] | [9] | [10] | [11] | [13] | [14] | [15] | [16] | [17] | [18]

CCC(C)(CCCC(C)C)OC(C)=O (configuration not stated)
inactive: [1] | [2] | [19] | [3] | [4] | [5] | [6] | [8] | [9] | [10] | [12] | [13] | [14] | [20] | [15] | [16] | [17]

CCCCCC1CCC(=O)O1 (configuration not stated)
inactive: [1] | [2] | [19] | [3] | [4] | [5] | [6] | [7] | [8] | [9] | [11] | [12] | [13] | [14] | [20] | [15] | [16] | [17] | [18]

C#C[C@]1(O)CC[C@H]2[C@@H]3CCc4cc(O)ccc4[C@H]3CC[C@@]21C
inactive: [1] | [19] | [3] | [4] | [5] | [6] | [8] | [9] | [11] | [12] | [13] | [20] | [15] | [16] | [17] | [18]
active: [1] 98.4 µM and 72.2 µM and 62.4 µM | [19] 159 µM | [3] 33.4 µM and 27.3 µM | [4] 161 µM | [6] 49 µM and 67.4 µM | [8] 59.2 µM [middle of 4 runs] | [9] 52.1 µM [middle of 4 runs] | [12] 3.19 µM [middle of 4 runs] | [20] 130 µM and 54.9 µM | [15] 169 µM and 44.8 µM | [17] 68 µM and 155 µM | [18] 132 µM

COc1ccc2[nH]cc(CCNC(C)=O)c2c1
inactive: [1] | [2] | [19] | [3] | [4] | [5] | [7] | [8] | [9] | [10] | [11] | [12] | [13] | [14] | [20] | [15] | [16] | [17] | [18]

CN1CCc2cccc3c2[C@H]1Cc1ccc(O)c(O)c1-3
active: [3] 13.3 µM | [12] 1260 nM | [16] 13.3 µM
inactive: [1] | [2] | [19] | [4] | [5] | [7] | [8] | [9] | [10] | [11] | [15] | [17] | [18]
